{
  "source": "PubChem BioAssay AID1814",
  "about": "(Broad Institute, 2009)",
  "note": "Out of some 300,000 compounds screened, about 22,000 (7.3%) were called active. Not shown: some 2% with an inconclusive outcome. Cut-off read from the data, not from the text of the source: active = activity score below about -60%; inconclusive = mostly about -28% to -61%; inactive = positive scores. Many of the other results were omitted from the sample, so actives are more common in it than they were.",
  "data": [
    {"experiment": "Activators via SNCA 5'UTR binding, MLPCN (AID 1814)", "conditions": "alpha-synuclein 5'UTR reporter, activators screen; stronger effect = lower value; tested at 7.5 µM", "values": [
      {"smiles": "COc1cc(/C=N/O)ccc1OCc1ccc([N+](=O)[O-])cc1", "activity score": "-86.3% (active)"},
      {"smiles": "Cc1ccc(NC(=O)c2csc3c2CCCC3)cc1", "activity score": "-158% (active)"},
      {"smiles": "O=C(CCSc1ccccc1)N1CCN(c2ccccc2F)CC1", "activity score": "-115% (active)"},
      {"smiles": "COc1ccc(/C(N)=N/OC(=O)Cc2ccccc2)cc1", "activity score": "-125% (active)"},
      {"smiles": "O=C(Nc1cccc([N+](=O)[O-])c1)N1CCc2ccccc2C1", "activity score": "-99.5% (active)"},
      {"smiles": "COc1cccc(-c2nnc(N(C)C(=O)c3ccno3)s2)c1", "activity score": "-79.4% (active)"},
      {"smiles": "CC1CCc2c(sc3nc4n(c(=O)c23)CCS4)C1", "note": "(stereo not given)", "activity score": "-71.6% (active)"},
      {"smiles": "Cc1ccc(F)c(NC(=O)CCc2ccccc2)c1", "activity score": "-92.3% (active)"},
      {"smiles": "Nc1c(C(=O)Nc2ccc3c(c2)OCCO3)nnn1Cc1ccccc1", "activity score": "-194% (active)"},
      {"smiles": "c1ccc(-n2ncc3c2ncn2c(C4CCCCC4)nnc32)cc1", "activity score": "-128% (active)"},
      {"smiles": "O=C(Nc1ccc(C2CC2(Cl)Cl)cc1)c1cccc([N+](=O)[O-])c1", "note": "(stereo not given)", "activity score": "-92.3% (active)"},
      {"smiles": "CCOC(=O)c1c(C)[nH]c(C2=NNC(=NC(C)COC)SC2)c1C", "note": "(stereo not given)", "activity score": "-98.9% (active)"},
      {"smiles": "Cc1cccc(NC(=O)COc2ccccc2C)n1", "activity score": "-109% (active)"},
      {"smiles": "CSc1nccc(NC(=O)c2ccc(C(C)(C)C)cc2)n1", "activity score": "-147% (active)"},
      {"smiles": "COc1ccc(C(=O)Nc2ccc(C3(C#N)CCCC3)cc2)cc1OC", "activity score": "-120% (active)"},
      {"smiles": "O=C(Nc1cc(C(F)(F)F)ccc1Cl)c1cc(C2CC2)on1", "activity score": "-77.3% (active)"},
      {"smiles": "CCCOc1ccccc1C1CC(=O)Nc2cc3c(cc21)OCO3", "note": "(stereo not given)", "activity score": "111% (inactive)"},
      {"smiles": "CCNC(=O)N1CCCC(C(=O)c2ccc(-c3ccccc3)cc2)C1", "note": "(stereo not given)", "activity score": "-101% (active)"},
      {"smiles": "COCC1CCCN(Cc2nc(-c3ccc4c(c3)OCO4)no2)C1", "note": "(stereo not given)", "activity score": "-62.5% (active)"},
      {"smiles": "Cc1cc(NC(=O)COc2ccc(Cl)cc2Cl)n(CCC#N)n1", "activity score": "-122% (active)"},
      {"smiles": "CCOc1ccc(Nc2oc(Cc3ccccc3)nc2C#N)cc1", "activity score": "-109% (active)"},
      {"smiles": "CCN1CCN(c2ccc([N+](=O)[O-])cc2C(=O)c2ccc(Cl)cc2)CC1", "activity score": "-107% (active)"},
      {"smiles": "Cc1ccc(O)c(NC(=O)c2cc(-c3ccco3)on2)c1", "activity score": "-184% (active)"},
      {"smiles": "CCOC(=O)/C(C#N)=C/c1ccc(OCC(=O)Nc2ccccc2)c(OC)c1", "activity score": "-119% (active)"},
      {"smiles": "Cc1onc(-c2ccccc2Cl)c1C(=O)N(Cc1ccc(N(C)C)cc1)C(C)C", "activity score": "73.1% (inactive)"},
      {"smiles": "CC(=O)c1ccc(NC(=O)CCc2nnc3ccc(NCc4ccco4)nn23)cc1", "activity score": "-95.3% (active)"},
      {"smiles": "Cc1cccc(NC(=S)Nc2ccc(Br)cc2)c1", "activity score": "-106% (active)"},
      {"smiles": "CC1CCC(NC(=O)c2ccc(N3CCCC3=O)cc2)CC1", "note": "(stereo not given)", "activity score": "-64.3% (active)"},
      {"smiles": "O=C(Nn1cnc2ccccc2c1=O)c1ccc(F)cc1Cl", "activity score": "-87.1% (active)"},
      {"smiles": "CCCNC(=O)c1c(Cl)cnn1-c1ccc(C)cc1", "activity score": "-137% (active)"}
    ]}
  ]
}
